Test results: PubChem BioAssay AID602144 (Vanderbilt Specialized Chemistry Center, 2011)
“And” between values parts separate entries of the source, which are not always exact repeats. Equal entries are not always repeated. Unmarked numbers belong to inactive results. The source made the active and inactive calls. Cut-off read from the data, not from the text of the source: active = remaining activity below about 50%; inactive = the rest.

Target: Phospholipase D1 (Homo sapiens) (UniProt Q13393)
Experiment: cellular phospholipase D1 activity inhibition – Calu-1 cells, single concentration (AID 602144);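 note: tested at 200 nM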
Settings: cellular PLD1 activity, hits give low values

Chain of Phospholipase D1 (Homo sapiens) (Q13393 whole entry, looked up): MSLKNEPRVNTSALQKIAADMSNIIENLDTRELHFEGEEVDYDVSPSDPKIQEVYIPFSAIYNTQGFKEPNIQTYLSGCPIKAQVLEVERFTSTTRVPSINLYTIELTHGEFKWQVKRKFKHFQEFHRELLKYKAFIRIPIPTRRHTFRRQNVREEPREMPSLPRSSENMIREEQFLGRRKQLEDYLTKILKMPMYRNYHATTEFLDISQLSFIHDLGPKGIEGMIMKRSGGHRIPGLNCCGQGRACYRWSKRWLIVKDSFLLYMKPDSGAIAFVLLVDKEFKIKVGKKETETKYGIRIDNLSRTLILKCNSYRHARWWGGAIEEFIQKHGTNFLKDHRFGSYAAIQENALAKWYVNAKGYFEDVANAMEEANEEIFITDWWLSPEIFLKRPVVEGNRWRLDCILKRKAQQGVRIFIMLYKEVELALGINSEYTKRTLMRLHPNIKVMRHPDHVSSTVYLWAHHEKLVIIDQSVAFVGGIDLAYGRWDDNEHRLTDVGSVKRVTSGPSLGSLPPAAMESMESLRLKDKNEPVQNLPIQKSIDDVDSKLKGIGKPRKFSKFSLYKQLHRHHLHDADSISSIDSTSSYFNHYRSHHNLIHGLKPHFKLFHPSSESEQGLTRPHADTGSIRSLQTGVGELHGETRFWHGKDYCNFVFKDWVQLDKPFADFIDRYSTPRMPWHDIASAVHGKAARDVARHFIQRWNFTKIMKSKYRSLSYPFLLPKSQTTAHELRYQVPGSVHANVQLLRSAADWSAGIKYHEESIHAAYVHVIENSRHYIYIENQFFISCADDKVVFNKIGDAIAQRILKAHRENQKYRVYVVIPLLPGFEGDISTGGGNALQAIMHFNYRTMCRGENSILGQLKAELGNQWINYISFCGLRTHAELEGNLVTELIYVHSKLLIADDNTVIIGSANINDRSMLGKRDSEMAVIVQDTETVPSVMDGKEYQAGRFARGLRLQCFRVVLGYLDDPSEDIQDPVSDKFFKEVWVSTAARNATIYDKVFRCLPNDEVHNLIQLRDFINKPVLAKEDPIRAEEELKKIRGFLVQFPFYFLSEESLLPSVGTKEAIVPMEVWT
Chain of Phospholipase D1 (Homo sapiens) (Q13393 whole entry, looked up): as above

| Structure (SMILES) | remaining activity |
| --- | --- |
| O=C(NCCN1CCC2(CC1)C(=O)NCN2c1cccc(Cl)c1)c1cc2cc(F)ccc2[nH]1 | 58% |
| O=C(NCCN1CCC2(CC1)C(=O)NCN2c1ccc(F)c(F)c1)c1ccc2ccccc2c1 | 84.3% |
| CCC(=O)N[C@@H](C)CN1CCC2(CC1)C(=O)NCN2c1ccccc1 | 93.3% |
| O=C(NCCN1CCC2(CC1)C(=O)NCN2c1cccc(Cl)c1)c1cnc2ccccc2c1 | 55.4% |
| O=C(COCc1ccccc1)NCCN1CCC2(CC1)C(=O)NCN2c1cccc(F)c1 | 108% |
| O=C(NCCN1CCC2(CC1)C(=O)NCN2c1ccccc1)c1cc(-c2ccccc2)no1 | 97.4% |
| O=C(NCCN1CCC2(CC1)C(=O)NCN2c1ccccc1)c1ccc2c(c1)OCO2 | 92.4% |
| CC(C)(C)C(=O)NCCN1CCC2(CC1)C(=O)NCN2c1cccc(F)c1 | 71.8% |
| O=C(CCN1CCC2(CC1)C(=O)NCN2c1ccccc1)Nc1ccc(F)c(F)c1 | 125% |
| CC(C)[C@@H](CN1CCC2(CC1)C(=O)NCN2c1ccccc1)NC(=O)c1ccc(Cl)cc1 | 18% (active) |
| O=C(c1ccc(F)c(F)c1)N1CCCC1CN1CCC(n2c(=O)[nH]c3ccccc32)CC1 (stereo not given) | 85.3% and 91.1% |
| C[C@@H](CN1CCC2(CC1)C(=O)NCN2c1ccc(F)c(F)c1)NC(=O)c1ccc(Cl)cc1 | 6.51% (active) |
| O=C(NCCN1CCC2(CC1)C(=O)NCN2c1ccc(F)cc1)c1ccc2cc(F)ccc2c1 | 94.6% |
| O=C(NCCN1CCC2(CC1)C(=O)N(Cc1ccccc1)c1ccccc12)c1ccc2ccccc2c1 | 98.9% |
| O=C(NCCN1CCC2(CC1)C(=O)NCN2c1ccccc1)c1cc(=O)c2cc(Br)ccc2o1 | 110% |
| O=C(CCN1CCC2(CC1)C(=O)NCN2c1ccccc1)Nc1ccc(F)cc1 | 125% |
| O=C(C1C[C@H]1c1ccccc1)N1CC(N2CCC(n3c(=O)[nH]c4ccccc43)CC2)C1 (stereo not given in full) | 125% |
| O=C(N[C@@H](Cc1ccccc1)CN1CCC2(CC1)C(=O)NCN2c1ccccc1)c1ccc(F)c(F)c1 | 75.5% |

| Structure (SMILES) | remaining activity |
| --- | --- |
| CCOC(=O)CCN1CCC2(CC1)C(=O)NCN2c1ccccc1 | 83.2% |
| O=C(NCCN1CCC2(CC1)C(=O)NCN2c1ccccc1)c1cc(Br)c(Br)o1 | 66.9% |
| O=C(C1CC1c1ccccc1)N1CC(N2CCC3(CC2)C(=O)NCN3c2ccccc2)C1 (stereo not given) | 94.4% |
| O=C(NCCN1CCC2(CC1)C(=O)NCN2c1ccccc1)c1cccnn1 | 105% |
| C[C@@H](CN1CCC2(CC1)C(=O)NCN2c1ccc(F)c(F)c1)NC(=O)c1ccc(F)cc1 | 22.8% (active) |
| O=C(c1cnc2ccccc2c1)N1CCCC1CN1CCC(n2c(=O)[nH]c3ccccc32)CC1 (stereo not given) | 122% |
| O=C(c1cnc2ccccc2c1)N1CC(N2CCC(n3c(=O)[nH]c4ccccc43)CC2)C1 | 119% |
| O=C(NCCN1CCC2(CC1)C(=O)NCN2c1ccc(F)c(F)c1)c1cnc2ccccc2c1 | 91.3% |
| O=C(c1ccc(F)c(F)c1)N(CCN1CCC2(CC1)C(=O)NCN2c1cccc(F)c1)C(=O)c1ccc(F)c(F)c1 | 101% |
| Cc1ccc(C(=O)NCCN2CCC3(CC2)C(=O)NCN3c2ccccc2)c(O)c1 | 89.1% |
| C[C@@H](CN1CCC2(CC1)C(=O)N(Cc1ccccc1)c1ccccc12)NC(=O)c1ccc2ccccc2c1 | 90.4% |
| O=C(NCCN1CCC2(CC1)C(=O)NCN2c1ccc(Cl)cc1)c1ccc(Cl)cc1 | 103% |
| O=C(c1c(F)cccc1F)N(CCN1CCC2(CC1)C(=O)NCN2c1cccc(F)c1)C(=O)c1c(F)cccc1F | 97.9% |
| CN(CCN1CCC2(CC1)C(=O)NCN2c1ccccc1)C(=O)c1ccc2ccccc2c1 | 84.1% |
| O=C(c1cnc2ccccc2c1)N1CCC[C@@H]1CN1CCC2(CC1)C(=O)NCN2c1ccccc1 | 107% |
| O=C(NCCN1CCC2(CC1)C(=O)NCN2c1cccc(F)c1)c1ccc(F)nc1 | 117% |
| O=C(NCCN1CCC2(CC1)C(=O)NCN2c1ccc(Br)cc1)c1cc2cc(F)ccc2[nH]1 | 55.7% |
